# Data from PubChem BioAssay (NCATS).
# Records with an inconclusive call do not appear. Entries that show only a call come without a potency. The source made the active and inactive calls. Calls come from the whole dose curve; as a rule, active = well fitted curve in the direction sought with a large enough effect; inconclusive = small, poorly fitted or top-dose-only effect, or another doubt; inactive = no such curve, though single readings can be large; an effect the other way counts as inactive or inconclusive.
# How the values were obtained:
# [1] = tested on: Zika virus NS2B-NS3 protease; test: Primary screen GU AMC qHTS for Zika virus inhibitors (AID 1347154); note: nearly all actives have a fitted effect of over 70% in size; note: potency is the fitted concentration of half-maximal effect
# Outline: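 Fluorogenic AMC-substrate cleavage by noncovalent NS2B-NS3 protease complex (25 nM, pH 8.0 Tris buffer with Tween 20) followed for 15 minutes at room temperature (~20% conversion). Percent inhibition from ex340/em450 signal change, fitted by 4-parameter Hill equation.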
# [2] = tested on: Zika virus NS2B-NS3 protease (unlinked complex); test: Primary screen GU Rhodamine qHTS for Zika virus inhibitors: Unlinked NS2B-NS3 protease assay (AID 1347159); note: nearly all actives have a fitted effect of over 60% in size; note: potency is the fitted concentration of half-maximal effect
# Outline: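 Buffer 10 mM Tris-HCl pH 8.0, 0.01% Tween 20. Unlinked protease 25 nM; compound preincubation 15 min, RT, protected from light. Substrate Rhod110, 1.5 microM; ~15% conversion in 15 min.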
# [3] = tested on: Zika virus NS2B-NS3 protease (linked construct); test: Primary screen NINDS Rhodamine qHTS for Zika virus inhibitors (AID 1347160); note: nearly all actives have a fitted effect of over 55% in size; note: potency is the fitted concentration of half-maximal effect
# Outline: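 Aprotinin served as in-plate control. Conditions: 25 nM linked NS2B-NS3, pH 8.0 Tris buffer, titrated compounds, 15 min preincubation and 15 min reaction with 1.5 microM Rhod110 substrate at room temperature.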
# [4] = biological target: Lysine-specific demethylase 5B (Homo sapiens) (UniProt Q9UGL1); test: Optimization screen for KDM5B Histone Demethylases FDH coupled qHTS against the LOPAC library (AID 1347166)
# Outline: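 KDM5BDeltaAP (200nM final) in 50mM HEPES pH 7.5, 0.01% Tween-20 was preincubated with compound for 10 min at room temperature. A substrate mix of 12.5uM H3K4Me3, 25uM a-ketoglutarate, ascorbate, Fe2+, NAD+ and formaldehyde dehydrogenase was then added. NADH fluorescence (340/450 nm) was read initially and after 30 min.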
# [5] = Confirmatory screen GU Rhodamine qHTS for Zika virus inhibitors qHTS (AID 1347157); note: potency is the fitted concentration of half-maximal effect; nearly all actives have a fitted effect of over 70% in size
# Outline: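 In dose–response format, inhibition of unlinked protease (25 nM) was measured with 1.5 microM bis-peptide Rhodamine110 substrate. Aprotinin served as the intraplate control.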
# [6] = Confirmatory screen NINDS Rhodamine qHTS for Zika virus inhibitors (AID 1347161); note: potency is the fitted concentration of half-maximal effect; nearly all actives have a fitted effect of over 60% in size
# Outline: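 In 10 mM Tris-HCl pH 8.0 containing 0.01% Tween 20, linked NS2B-NS3 protease (25 nM final) is exposed to test compounds for 15 min. Cleavage of 1.5 microM Rhodamine110 substrate is tracked by fluorescence over 15 min.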
# [7] = tested on: Zika virus NS2B-NS3 protease (linked construct); test: 384 well plate NINDS Rhodamine confirmatory qHTS for Zika virus inhibitors (AID 1347164);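 note: fluorescence from protease cleavage of Ac-LKRR-rhodamine 110 substrate; top concentration of the series differs between compounds; nearly all actives have a fitted effect of over 65% in size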
# Outline: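 Linked protease at a final 5 nM, 30 nM or 60 nM was preincubated ~15 min with compounds, then given 10 microM Ac-LKRR-Rhodamine 110. Fluorescence (ex 485/em 538 nm) after 25 min in the dark at room temperature.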
# [8] = Vero cells viability qHTS for Zika virus inhibitors (AID 1347167)
# Outline: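 Luminescent ATP readout (CellTiter Glo) after 30 min at 37 degrees C gives viability; cells in DMEM + 4% FBS were treated 24 to 48 hours with compound, following overnight attachment.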
# Sequence of Lysine-specific demethylase 5B (Homo sapiens) (Q9UGL1 whole entry, looked up): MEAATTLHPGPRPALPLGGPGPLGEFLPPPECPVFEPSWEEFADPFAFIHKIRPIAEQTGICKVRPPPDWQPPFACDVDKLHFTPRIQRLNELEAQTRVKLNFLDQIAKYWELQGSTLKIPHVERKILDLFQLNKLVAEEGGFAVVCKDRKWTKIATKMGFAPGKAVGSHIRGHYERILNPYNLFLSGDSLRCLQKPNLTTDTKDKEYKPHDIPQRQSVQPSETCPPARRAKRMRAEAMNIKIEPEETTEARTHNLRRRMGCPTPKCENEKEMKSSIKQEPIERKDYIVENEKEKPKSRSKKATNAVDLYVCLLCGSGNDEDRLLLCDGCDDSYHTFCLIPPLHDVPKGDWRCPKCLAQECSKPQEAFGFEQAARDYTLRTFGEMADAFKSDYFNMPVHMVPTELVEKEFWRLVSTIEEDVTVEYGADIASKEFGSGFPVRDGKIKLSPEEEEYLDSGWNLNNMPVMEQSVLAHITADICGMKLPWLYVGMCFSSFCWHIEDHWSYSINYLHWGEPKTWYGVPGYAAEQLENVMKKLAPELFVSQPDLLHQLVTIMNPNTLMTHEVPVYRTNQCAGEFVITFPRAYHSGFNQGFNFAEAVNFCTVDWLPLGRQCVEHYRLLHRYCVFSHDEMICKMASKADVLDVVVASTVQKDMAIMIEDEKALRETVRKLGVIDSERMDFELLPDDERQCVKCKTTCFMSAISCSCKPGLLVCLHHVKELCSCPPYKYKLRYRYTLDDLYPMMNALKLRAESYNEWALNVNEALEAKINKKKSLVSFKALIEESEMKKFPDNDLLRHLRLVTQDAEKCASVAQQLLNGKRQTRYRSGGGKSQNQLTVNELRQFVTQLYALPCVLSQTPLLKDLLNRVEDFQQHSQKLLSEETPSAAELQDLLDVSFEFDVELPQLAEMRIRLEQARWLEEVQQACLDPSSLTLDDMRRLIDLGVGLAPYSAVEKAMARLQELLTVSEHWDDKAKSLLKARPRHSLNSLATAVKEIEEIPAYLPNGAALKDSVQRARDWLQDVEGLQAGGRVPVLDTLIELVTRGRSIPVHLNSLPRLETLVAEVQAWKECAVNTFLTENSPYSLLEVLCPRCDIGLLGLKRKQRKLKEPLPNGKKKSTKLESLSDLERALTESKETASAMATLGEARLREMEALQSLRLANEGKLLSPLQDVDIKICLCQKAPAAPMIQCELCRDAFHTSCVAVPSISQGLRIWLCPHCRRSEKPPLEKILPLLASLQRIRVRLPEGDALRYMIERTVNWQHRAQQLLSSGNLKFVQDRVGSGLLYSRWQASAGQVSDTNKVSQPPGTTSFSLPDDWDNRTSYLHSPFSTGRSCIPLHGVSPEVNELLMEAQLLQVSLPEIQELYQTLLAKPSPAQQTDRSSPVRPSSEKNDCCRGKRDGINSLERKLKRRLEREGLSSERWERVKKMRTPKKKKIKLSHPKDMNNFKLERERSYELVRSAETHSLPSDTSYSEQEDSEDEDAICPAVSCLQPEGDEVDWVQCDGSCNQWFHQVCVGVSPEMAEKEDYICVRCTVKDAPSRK
smiles,measurement,setting,value
CN(C[C@@H]1COCCO1)S(=O)(=O)Nc1ccc2ccc3ncc(-c4cnn(C)c4)cc3c(=O)c2c1,Potency,[1],inactive
same,Potency,[2],inactive
same,Potency,[3],inactive
CC(C)(C)Cn1c(N)nc2ccc(-c3[nH]c(C(C)(C)C)nc3-c3ccc(F)cc3)nc21,Potency,[1],10.8 µM (active)
same,Potency,[2],inactive
same,Potency,[3],inactive
CN1CCN(CCOc2cc(OC3CCOCC3)c3c(Nc4c(Cl)ccc5c4OCO5)ncnc3c2)CC1,Potency,[1],inactive
same,Potency,[2],inactive
same,Potency,[3],inactive
O=C(O)c1ccccc1C(=O)Nc1ccc(-c2ccccc2)cc1,Potency,[1],inactive
same,Potency,[2],inactive
same,Potency,[3],inactive
COc1ccc2c(Oc3ccc(NC(=O)c4c(C)n(CC(C)(C)O)n(-c5ccccc5)c4=O)nc3)ccnc2c1,Potency,[1],inactive
same,Potency,[2],inactive
same,Potency,[3],inactive
COc1cc(Nc2ncc(F)c(Nc3ccc4c(n3)NC(=O)C(C)(C)O4)n2)cc(OC)c1OC,Potency,[1],inactive
same,Potency,[3],inactive
CC(C)C(=O)Oc1ccc(CO)cc1[C@H](CCN(C(C)C)C(C)C)c1ccccc1,Potency,[1],inactive
same,Potency,[2],inactive
same,Potency,[3],inactive
CN(C)Cc1ccc(-c2nc3cccc4c3n2CCNC4=O)cc1,Potency,[2],inactive
same,Potency,[3],inactive
O=C(NCc1ccccc1)c1csc(Nc2ccncn2)n1,Potency,[1],inactive
same,Potency,[2],inactive
same,Potency,[3],inactive
NC(=O)c1cnc(-c2ccc(C3(N)CCC3)cc2)c(-c2ccccc2)c1,Potency,[1],inactive
same,Potency,[2],inactive
same,Potency,[3],inactive
COc1cc2ncnc(-n3nc(-c4ccccn4)nc3N)c2cc1OC,Potency,[1],inactive
same,Potency,[2],inactive
same,Potency,[3],inactive
Cn1c(N2CCCCS2(=O)=O)nc(C(=O)NCc2ccc(F)cc2)c(O)c1=O,Potency,[1],inactive
same,Potency,[2],inactive
same,Potency,[3],inactive
CCCCCN(C)CCC(O)(P(=O)(O)O)P(=O)(O)O,Potency,[1],inactive
same,outcome,[4],inactive
Cc1cccc(Nc2nc(-c3ccncc3)cs2)c1,Potency,[1],inactive
same,Potency,[2],inactive
same,Potency,[3],inactive
COc1ccc(Cc2ccc(NC(N)=O)cc2)cc1-c1cccc(Cl)c1,Potency,[1],inactive
same,Potency,[2],inactive
same,Potency,[3],inactive
COCCOC(=O)C1=C(C)NC2=C(C(=O)CC(c3ccccc3OC)C2)C1c1cccc(O)c1 (centres undefined),Potency,[2],inactive
same,Potency,[3],inactive
COCCOc1nc(-c2ccc(Cl)c(Cl)c2)n(-c2ccc(NC(=O)CCl)cc2)n1,Potency,[1],inactive
same,Potency,[2],inactive
same,Potency,[3],inactive
O=C(O)C(O)Cc1ccc(O)c(O)c1 (centres undefined),Potency,[3],3.49 µM (active)
Cc1ccccc1C(C(=O)NC1CCCCC1)N(C(=O)Cn1ccnc1C)c1cccc(F)c1 (centres undefined),Potency,[1],inactive
same,Potency,[2],inactive
same,Potency,[3],inactive
CO[C@H]1C=CO[C@@]2(C)Oc3c(C)c(O)c4c(O)c(c5c(c4c3C2=O)NC2(CCN(CC(C)C)CC2)N=5)=NC(=O)C(C)=CC=C[C@H](C)[C@H](O)[C@@H](C)[C@@H](O)[C@@H](C)[C@H](OC(C)=O)[C@H]1C,Potency,[1],inactive
same,Potency,[2],inactive
same,Potency,[3],inactive
CS(=O)(=O)N(Cc1ccco1)CC(O)Cn1c2ccccc2c2ccccc21 (centres undefined),Potency,[1],inactive
same,Potency,[2],inactive
same,Potency,[3],inactive
COc1cc2c(cc1OC)CN(CCc1ccc(NC(=O)c3cc(OC)c(OC)cc3NC(=O)c3cnc4ccccc4c3)cc1)CC2,Potency,[1],inactive
same,Potency,[2],inactive
same,Potency,[3],inactive
CCn1c(C(=O)N(C2CC2)C2CC2)cc2c3c(ncn3C)c(Nc3cc(C)n(C)n3)nc21,Potency,[2],inactive
same,Potency,[3],inactive
COc1cc(N2CCC(N3CCN(C)CC3)CC2)ccc1Nc1ncnc(Nc2ccccc2S(=O)(=O)C(C)C)n1,Potency,[1],inactive
same,Potency,[2],inactive
same,Potency,[3],inactive
CC(C)C(=O)Nc1ncc(-c2cc(C(F)F)nn2-c2c(Cl)cccc2Cl)s1,Potency,[1],inactive
same,Potency,[2],inactive
same,Potency,[3],inactive
CC(C)(C)OC(=O)N[C@H]1CCCCCC=C[C@@H]2C[C@@]2(C(=O)NS(=O)(=O)C2CC2)NC(=O)[C@@H]2C[C@@H](OC(=O)N3Cc4cccc(F)c4C3)CN2C1=O,Potency,[5],49.4 µM (active)
same,Potency,[2],35.5 µM (active)
same,Potency,[3],inactive
same,Potency,[6],49.4 µM (active)
Cc1c(NC(=O)c2ccc(C(C)(C)C)cc2)cccc1-c1cn(C)c(=O)c(Nc2ccc(C(=O)N3CCOCC3)cc2)n1,Potency,[2],inactive
same,Potency,[3],inactive
COc1ccc(C2Sc3ccccc3N(CCN(C)C)C(=O)C2OC(C)=O)cc1 (centres undefined),Potency,[1],inactive
same,Potency,[2],inactive
same,Potency,[3],inactive
CN(C)c1cc(NC(=O)CNC(C)(C)C)c(O)c2c1C[C@@H]1C[C@H]3[C@H](N(C)C)C(=O)C(C(N)=O)=C(O)[C@@]3(O)C(=O)C1=C2O,Potency,[6],4.41 µM (active)
same,Potency,[7],inactive
same,Potency,[8],inactive
COc1ccc(C2CC(c3ccccc3)=NN2c2ccc(S(N)(=O)=O)cc2)cc1 (centres undefined),Potency,[1],inactive
same,Potency,[2],inactive
same,Potency,[3],inactive
CCOC(=O)C1=C(N)Oc2ccc(Br)cc2C1C(C#N)C(=O)OCC (centres undefined),Potency,[1],inactive
same,Potency,[3],inactive
CNC(=O)c1ccc2cc(C3(O)CCn4cncc43)ccc2c1 (centres undefined),Potency,[1],inactive
same,Potency,[2],inactive
same,Potency,[3],inactive
NC(=O)c1cccc(-c2cc(Nc3ccc(OC(F)(F)F)cc3)ncn2)c1,Potency,[1],inactive
same,Potency,[2],inactive
same,Potency,[3],inactive
O=C(Nc1ccccc1-c1cn2c(CN3CCNCC3)csc2n1)c1cnc2ccccc2n1,Potency,[1],inactive
same,Potency,[2],inactive
same,Potency,[3],inactive
